Compound activity (PubChem BioAssay)
TRPV1 ag: HTS Assay for Compounds that Act as Agonists of the Vanilloid Receptor 1. AID 540275, 2011. activation, % at 8.33 µM. TRPV1-expressing cells, Fluo-8 calcium influx, agonist mode. actives 0.19% (n = 320,000); in the data active = activation above about 80%; inconclusive = between about 30% and that limit; note: 0% is about no effect
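TRPV1-expressing cells were cultured overnight at 35.5C and loaded with Fluo-8 calcium dye for 40 to 90 min at room temperature. After a 10 s baseline, compound was added and calcium influx was read kinetically for 3 min (ex 480/em 520 nm).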
TRHR PAM: qHTS for Small Molecule Agonists and Allosteric Enhancers of Human TRH Receptor: Primary Screen for Enhancers. Thyrotropin-releasing hormone receptor (Homo sapiens), P34981. TRHR cells, fluo-8 calcium fluorescence, EC20 TRH enhancement. enhancement, % at 2 µM. actives 0.66% (n = 360,000); in the data active = enhancement above about 30%; note: 0% is about no effect
Target sequence (P34981 whole entry, looked up): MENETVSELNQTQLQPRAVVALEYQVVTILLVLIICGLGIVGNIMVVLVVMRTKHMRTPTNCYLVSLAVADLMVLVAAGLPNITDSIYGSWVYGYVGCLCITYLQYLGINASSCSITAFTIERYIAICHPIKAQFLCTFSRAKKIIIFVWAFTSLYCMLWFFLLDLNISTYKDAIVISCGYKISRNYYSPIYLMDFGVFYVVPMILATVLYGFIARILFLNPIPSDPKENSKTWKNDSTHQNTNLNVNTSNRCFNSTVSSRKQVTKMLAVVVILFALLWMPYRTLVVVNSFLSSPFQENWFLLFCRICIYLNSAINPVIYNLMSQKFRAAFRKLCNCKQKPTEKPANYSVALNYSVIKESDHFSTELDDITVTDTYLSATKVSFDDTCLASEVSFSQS
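Enhancer read-out: after compound pinning and an initial kinetic agonist-mode read, an EC20 of TRH (10 nM final) was injected and fluo-8 calcium signal (Ex 480/Em 530) followed at 1 s/cycle for 100 cycles in TRHR-expressing cells.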
TRPML1 agonist: qHTS for Agonists of the Human Mucolipin Transient Receptor Potential 1 (TRPML1) | Mucolipin-1 (Homo sapiens), Q9GZU1 | TRPML1-expressing cells, Ca2+ dye fluorescence, FDSS | activation, % (no concentration beside the values) | actives 0.12% (n = 410,000) | AID 624414, 2012; in the data active = activation above about 50%; inconclusive = mostly about 30% to 49%; note: 0% is about no effect
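TRPML1-DL cells, Tet-induced overnight (~16 h, 37 degrees C), loaded 45-90 min at room temperature with Ca8 no-wash calcium dye plus quencher. FDSS fluorescence: 10 s baseline, compound pin-transfer, 110 s agonist read, then EC80 54-4 (4uM final) and 110 s antagonist read.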
TRPML1 blocker: qHTS for Inhibitors of the Human Mucolipin Transient Receptor Potential 1 (TRPML1) | activity change, negative = inhibition, % (no concentration beside the values) | Mucolipin-1 (Homo sapiens), Q9GZU1 | actives 0.02% (n = 390,000) | TRPML1-inducible cells, Ca2+ dye fluorescence, FDSS; stronger effect = lower value; inhibition of EC80 agonist-evoked calcium signal; in the data active = activity change below about -50%; inconclusive = between about -30% and that limit;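 note: stimulus is agonist 54-4 at its EC80 concentration; % is set by controls: 0 for no effect and ±100 for the full control effect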
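Calcium fluorescence in TRPML1-DL cells induced overnight with Tet: a 110 s read after compound pin addition, then a 110 s antagonist read after challenge with 54-4 at 4 uM final (EC80).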
TRHR ag: qHTS for Small Molecule Agonists and Allosteric Enhancers of Human TRH Receptor: Primary Screen for Agonists; AID 493084, 2011; Thyrotropin-releasing hormone receptor (Homo sapiens), P34981; actives 0.18% (n = 360,000); TRHR cells, calcium flux fluo-8, FDSS agonist mode; activation, % at 2 µM; in the data active = activation above about 30%; note: 0% is about no effect
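TRHR-expressing cells loaded with fluo-8 calcium dye; 23 nL library compound pin-transferred, kinetic FDSS fluorescence (Ex 480/Em 530) recorded about 180 s for agonist-induced calcium release, before a 10 nM TRH EC20 addition for potentiator mode.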
TRPV1 PAM: HTS Assay for Compounds that Act as Potentiators of the Vanilloid Receptor 1 | TRPV1-expressing cells, Fluo-8 calcium influx, capsaicin EC20 potentiation | potentiation, % at 8.33 µM | actives 0.02% (n = 320,000) | AID 540277, 2011; in the data active = potentiation above about 80%; inconclusive = between about 30% and that limit; note: 0% is about no effect
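TRPV1-expressing cells were cultured overnight at 35.5C and loaded with Fluo-8 calcium dye for 40 to 90 min at room temperature. After a 10 s baseline, compound was added and calcium influx was read kinetically for 3 min (ex 480/em 520 nm).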
* hit, by the source's call. Shown are actives, neighbours in structure and some others; about 0.96% of the full set was active somewhere.

Screening O=c1[nH]c(N2CCN(c3ccccc3)CC2)nc2c1CCC2 returned TRPV1 ag 2, TRHR PAM -3, TRPML1 agonist 3, TRPML1 blocker 8, TRHR ag 0 and TRPV1 PAM -6.
`CN1C(=O)c2cccc3c(S(=O)(=O)Nc4ccccn4)ccc1c23` gave TRPV1 ag 1, TRHR PAM 0, TRPML1 agonist 0, TRPML1 blocker -12, TRHR ag 0 and TRPV1 PAM 4.
O=C(Nc1ccccc1)c1nc[nH]c1C(=O)NCc1ccccc1 was read as TRPV1 ag 29, TRHR PAM -4, TRPML1 agonist 2, TRPML1 blocker 6, TRHR ag 0 and TRPV1 PAM -20.
Screening Nc1ccc2c(c1)C(=O)N(c1ccc3ccccc3c1)C2=O returned TRPML1 agonist 0.
Screening Cc1ccc(NC(=O)c2ccc(-n3nncc3-c3ccccc3)cc2)cc1 returned TRPML1 agonist 0.
For Cc1nc(Sc2nnnn2C2CC2)c2c(-c3ccccc3)csc2n1 the results were TRPML1 agonist -1.
Brc1ccc(OCCN2CCOCC2)cc1 was read as TRPV1 ag 1, TRHR PAM 5, TRPML1 agonist -1, TRPML1 blocker -16, TRHR ag 0 and TRPV1 PAM -1.
O=C(Nc1cnn(Cc2ccc(Cl)cc2Cl)c1)c1noc2c1CCc1ccccc1-2 was read as TRHR PAM 5, TRPML1 agonist 0, TRPML1 blocker -14 and TRHR ag 35*.
Screening CCOC(=O)C1CCN(S(=O)(=O)c2ccc(C)c(C)c2)CC1 returned TRPV1 ag 1, TRHR PAM 32*, TRPML1 agonist 0, TRPML1 blocker -11, TRHR ag 0 and TRPV1 PAM 0.
`O=C(Nc1ccc([N+](=O)[O-])cc1Cl)c1cc(Br)ccc1O` gave TRPML1 agonist 0.
Cc1ccccc1NC(=O)CCn1nc(-c2ccc(Cl)cc2)c2ccccc2c1=O was read as TRHR PAM 37*, TRPML1 agonist 2, TRPML1 blocker 3 and TRHR ag -1.
`O=C(Nc1ccccc1Cl)c1ccccc1Oc1ccc(C(F)(F)F)cc1[N+](=O)[O-]` gave TRPV1 ag 4, TRHR PAM -2, TRPML1 agonist 55*, TRPML1 blocker -21, TRHR ag 0 and TRPV1 PAM 3.
COc1ccccc1C1NC(=O)NC(C)=C1C(=O)OCc1ccccc1 (stereo not given) was read as TRPV1 ag -1, TRHR PAM -1, TRPML1 agonist 0, TRPML1 blocker -12, TRHR ag 0 and TRPV1 PAM 17.
COc1ccc2nc(NC(=O)CSC3=NCCS3)sc2c1 was read as TRPV1 ag 0, TRHR PAM 22, TRPML1 agonist 0, TRPML1 blocker -18, TRHR ag 0 and TRPV1 PAM 22.
For C#CCOCCOCCOCCNc1nc(N2CCN(C(=O)[C@H]([C@@H](C)CC)n3cc([C@@H](N)CC(C)C)nn3)CC2)nc(N2CCN(C(=O)[C@H](CCCCN)n3cc([C@@H](N)CC(C)C)nn3)CC2)n1 the results were TRPV1 ag -3, TRHR PAM 38*, TRPML1 agonist 1, TRPML1 blocker -21, TRHR ag 0 and TRPV1 PAM 20.
For CCC(C)Sc1ccc([C@H]2N[C@@](CC(C)C)(C(=O)OC)[C@H]3C(=O)N(CC)C(=O)[C@@H]23)cc1 (stereo not given in full) the results were TRPV1 ag 87*, TRHR PAM 2, TRPML1 agonist 0, TRPML1 blocker 10, TRHR ag 0 and TRPV1 PAM 2.
CN(C)c1c(Br)cc(C=O)cc1Br was read as TRPML1 agonist -1.
`Cc1ccccc1C(=O)Nc1ccccc1C(=O)N1CCC(C)CC1` gave TRPV1 ag 1, TRHR PAM 1, TRPML1 agonist 54*, TRPML1 blocker -12, TRHR ag -1 and TRPV1 PAM 0.
For COc1cc(N/N=C(\C)c2ccc(O)c(C)c2)nc(-c2ccccc2)n1 the results were TRPV1 ag -1, TRHR PAM 34*, TRPML1 agonist 2, TRPML1 blocker 13, TRHR ag 0 and TRPV1 PAM -9.
For COc1nnc(-c2ccc(N3CCCCC3)c(NC(=O)c3ccc(Cl)cc3)c2)c2ccccc12 the results were TRHR PAM 39*, TRPML1 agonist 2, TRPML1 blocker 2 and TRHR ag -1.
`CCn1c2c(c(C)cc1=O)C(=O)CC(C)(C)C2` gave TRPV1 ag 0, TRHR PAM 34*, TRPML1 agonist 0, TRPML1 blocker 19, TRHR ag 0 and TRPV1 PAM -12.
`Nc1cc(C(F)(F)F)ccc1S(=O)(=O)Nc1cccc2c1NCCC2` gave TRPV1 ag -2, TRHR PAM 4, TRPML1 agonist 1, TRPML1 blocker -22, TRHR ag 0 and TRPV1 PAM -8.
`COCC(=O)NNS(=O)(=O)c1ccccc1[N+](=O)[O-]` gave TRPV1 ag -2, TRHR PAM -4, TRPML1 agonist 0, TRPML1 blocker 24, TRHR ag 0 and TRPV1 PAM -3.
Screening CCCCC(=O)Nc1nc2c(s1)COc1ccccc1-2 returned TRPV1 ag 121*, TRHR PAM 5, TRPML1 agonist 0, TRPML1 blocker 7, TRHR ag 1 and TRPV1 PAM 25.
`COc1ccc(NC(=O)Nc2cnccn2)cc1` gave TRPV1 ag 0, TRHR PAM -2, TRPML1 agonist 1, TRPML1 blocker 1, TRHR ag -1 and TRPV1 PAM 5.
Screening CN(C)C(=S)NCc1ccccc1 returned TRPV1 ag -6, TRHR PAM 38*, TRPML1 agonist 0, TRPML1 blocker 19, TRHR ag 0 and TRPV1 PAM 16.
For C1=C(CCNc2ncnc3c2[nH]c2ccccc23)CCCC1 the results were TRPV1 ag 80*, TRHR PAM -10, TRPML1 agonist 0, TRPML1 blocker 2, TRHR ag 4 and TRPV1 PAM -29.
`Cc1ccc(C)c(-c2nc(Cn3c(=O)cc(-c4ccccc4)c4c(C)nn(C)c43)c(C)o2)c1` gave TRHR PAM 3, TRPML1 agonist 1, TRPML1 blocker 17 and TRHR ag 32*.
`CCCCCC(=O)C(=O)c1ccc(O)cc1O` gave TRPV1 ag -4, TRHR PAM 34*, TRPML1 agonist 5, TRPML1 blocker 25, TRHR ag -1 and TRPV1 PAM inconclusive.
`O=C(C[n+]1ccnc2ccccc21)c1ccc(Br)cc1` gave TRPML1 agonist -1.
For O=C(Nc1ccc(O)c2c(=O)cc(-c3ccccc3Cl)oc12)c1cc(Cl)cc(Cl)c1 the results were TRPML1 agonist 0 and TRPML1 blocker 11.
